Experimental findings from PubChem BioAssay are described below.

The target of assay [1] is Albumin (Bos taurus) (UniProt P02769). Description: compounds binding labelled BSA control protein – biochemical, small-molecule microarray, Alexa647 label, 635/667 nm fluorescence, artefact control for SMM control protein annotation, profiling panel (AID 1118).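 Note: score merges 667 nm emission intensity and signal-to-noise per printed compound spot.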 The settings on record: BSA-A647 binding, fluorescence 635 nm, higher = more signal.
Chain of Albumin (Bos taurus) (P02769 whole entry, looked up): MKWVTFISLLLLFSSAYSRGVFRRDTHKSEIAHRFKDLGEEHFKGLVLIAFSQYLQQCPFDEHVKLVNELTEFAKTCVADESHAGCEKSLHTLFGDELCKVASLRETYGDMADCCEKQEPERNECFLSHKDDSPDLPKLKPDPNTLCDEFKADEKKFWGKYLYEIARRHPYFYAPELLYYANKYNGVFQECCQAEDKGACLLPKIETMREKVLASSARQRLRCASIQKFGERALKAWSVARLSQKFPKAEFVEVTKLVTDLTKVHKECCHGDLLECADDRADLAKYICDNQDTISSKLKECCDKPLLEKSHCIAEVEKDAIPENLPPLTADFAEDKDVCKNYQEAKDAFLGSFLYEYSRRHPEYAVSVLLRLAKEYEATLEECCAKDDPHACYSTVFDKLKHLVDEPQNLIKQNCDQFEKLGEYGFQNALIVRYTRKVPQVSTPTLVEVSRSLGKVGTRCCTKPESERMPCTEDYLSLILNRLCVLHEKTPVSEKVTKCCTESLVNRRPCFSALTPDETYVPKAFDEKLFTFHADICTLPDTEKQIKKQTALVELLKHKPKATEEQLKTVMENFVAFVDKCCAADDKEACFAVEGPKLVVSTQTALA
The nature of assay [2]: probe aXIP binding to arrayed compounds – biochemical, NeuroSMM set, 635/667 nm fluorescence, primary screen (AID 1119).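 Note: probe is the protein aXip251-270 applied at 1 µg/mL to compound-printed slides; binding of probe to printed compounds measured as 667 nm fluorescence plus signal to noise.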 As to conditions: small-molecule microarray, higher = more signal, called active from +8 up or from −8 down.
Assay [3] can be described thus: probe aNOTCH3 binding on compound microarray – biochemical, small-molecule microarray, 635/667 nm fluorescence, primary screen (AID 1120).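 Note: probe is a biotin-tagged antibody raised against NOTCH3 rather than NOTCH3 protein; score merges spot fluorescence near 667 nm with spot signal to noise.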 As to conditions: higher = more signal.
The nature of assay [4]: probe aNOTCH2 binding on compound microarray – biochemical, small-molecule microarray, 635/667 nm fluorescence, primary screen (AID 1121).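 Note: score merges feature fluorescence read at 667 nm with its signal to noise.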 As to conditions: higher = more signal.
Assay [5] addresses Carbonic anhydrase 2 (Homo sapiens) (UniProt P00918). Description: compounds binding carbonic anhydrase 2 – biochemical, small-molecule microarray, Alexa647-labelled CAII, profiling panel (AID 1122). The settings on record: CAII-A647 binding fluorescence, higher = more signal.
Assay [6] is described as follows: COS7 lysate on small-molecule microarray, probe aHis, 635 nm (AID 1123).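 Note: z-score combines 667nm fluorescence intensity with signal-to-noise per printed compound spot.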 The settings on record: COS7 cell lysate, fluorescence, higher = more signal.
The nature of assay [7]: probe aLAP1 signal on lysate-treated microarray – cell lysate, small-molecule microarray, COS7 lysate, primary screen (AID 1124).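 Note: lysate comes from COS7 cells expressing LAP1 and is applied at 0.3 µg/mL; score merges spot fluorescence near 667 nm with signal-to-noise over triplicate slides.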 The settings on record: probe aLAP1, fluorescence, higher = more signal.
Assay [8] has as its system Sam68 (KHDRBS1). Description: compounds binding KHDRBS1 protein – biochemical, small-molecule microarray, 635 nm fluorescence, primary screen (AID 1125).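 Note: score merges 667 nm channel intensity with signal to noise over triplicate slides.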 The settings on record: higher = more signal.
Assay [9] concerns Chordin-like protein 2 (CHRDL2). In words: compounds binding chordin-like 2 – biochemical, small-molecule microarray, 635 nm fluorescence, primary screen (AID 1126).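 Note: printed compound slides probed with Chrdl2 protein at 4 µg/mL for 1 h at 4 C; score merges 667 nm emission intensity with signal to noise over three replicate slides.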 As to conditions: fluorescence 635 nm, higher = more signal.
For assay [10], the target named is Concanavalin-A (Canavalia ensiformis) (UniProt P02866). Description: compounds binding concanavalin A lectin – biochemical, small-molecule microarray, Alexa647 label, 635 nm, artefact control for SMM control protein annotation, primary screen (AID 1127).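 Note: z combines 667 nm emission intensity with signal-to-noise across three replicate slides.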 The settings on record: ConA-A647 binding fluorescence, higher = more signal.
Chain of Concanavalin-A (Canavalia ensiformis) (P02866 whole entry, looked up): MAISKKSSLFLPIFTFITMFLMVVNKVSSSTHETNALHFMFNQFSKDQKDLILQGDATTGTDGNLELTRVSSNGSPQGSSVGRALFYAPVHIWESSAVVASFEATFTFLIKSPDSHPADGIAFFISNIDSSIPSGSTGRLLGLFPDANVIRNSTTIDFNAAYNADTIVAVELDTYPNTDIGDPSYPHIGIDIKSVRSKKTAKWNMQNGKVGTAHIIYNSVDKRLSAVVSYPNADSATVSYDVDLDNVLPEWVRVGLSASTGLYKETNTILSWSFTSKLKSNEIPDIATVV
Assay [11] is described as follows: compounds binding Alexa647 anti-His antibody – biochemical, small-molecule microarray, 635 nm fluorescence, artefact control for SMM control protein annotation, primary screen (AID 1128).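 Note: score merges feature fluorescence with signal-to-noise for each printed compound spot.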 The settings on record: higher = more signal.
Assay [12] relates to Human papillomavirus type 1a E7 protein (residues 1-88). Description: HPV1a E7 small-molecule binders, primary screen, biochemical, small-molecule microarray, residues 1-88, 635 nm (AID 1129). The settings on record: small-molecule microarray binding, fluorescence 635 nm; higher = more signal.
In assay [13] the target is Focal adhesion kinase 1 (Homo sapiens) (UniProt Q05397). In words: PTK2 protein binding on printed compound slides – biochemical, small-molecule microarray, 635/667 nm fluorescence, BSA, DTT, primary screen (AID 1130).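 Note: composite of spot emission at 667 nm and signal to noise over triplicate slides.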 As to conditions: 635 nm fluorescence, higher = more signal.
Chain of Focal adhesion kinase 1 (Homo sapiens) (Q05397 whole entry, looked up): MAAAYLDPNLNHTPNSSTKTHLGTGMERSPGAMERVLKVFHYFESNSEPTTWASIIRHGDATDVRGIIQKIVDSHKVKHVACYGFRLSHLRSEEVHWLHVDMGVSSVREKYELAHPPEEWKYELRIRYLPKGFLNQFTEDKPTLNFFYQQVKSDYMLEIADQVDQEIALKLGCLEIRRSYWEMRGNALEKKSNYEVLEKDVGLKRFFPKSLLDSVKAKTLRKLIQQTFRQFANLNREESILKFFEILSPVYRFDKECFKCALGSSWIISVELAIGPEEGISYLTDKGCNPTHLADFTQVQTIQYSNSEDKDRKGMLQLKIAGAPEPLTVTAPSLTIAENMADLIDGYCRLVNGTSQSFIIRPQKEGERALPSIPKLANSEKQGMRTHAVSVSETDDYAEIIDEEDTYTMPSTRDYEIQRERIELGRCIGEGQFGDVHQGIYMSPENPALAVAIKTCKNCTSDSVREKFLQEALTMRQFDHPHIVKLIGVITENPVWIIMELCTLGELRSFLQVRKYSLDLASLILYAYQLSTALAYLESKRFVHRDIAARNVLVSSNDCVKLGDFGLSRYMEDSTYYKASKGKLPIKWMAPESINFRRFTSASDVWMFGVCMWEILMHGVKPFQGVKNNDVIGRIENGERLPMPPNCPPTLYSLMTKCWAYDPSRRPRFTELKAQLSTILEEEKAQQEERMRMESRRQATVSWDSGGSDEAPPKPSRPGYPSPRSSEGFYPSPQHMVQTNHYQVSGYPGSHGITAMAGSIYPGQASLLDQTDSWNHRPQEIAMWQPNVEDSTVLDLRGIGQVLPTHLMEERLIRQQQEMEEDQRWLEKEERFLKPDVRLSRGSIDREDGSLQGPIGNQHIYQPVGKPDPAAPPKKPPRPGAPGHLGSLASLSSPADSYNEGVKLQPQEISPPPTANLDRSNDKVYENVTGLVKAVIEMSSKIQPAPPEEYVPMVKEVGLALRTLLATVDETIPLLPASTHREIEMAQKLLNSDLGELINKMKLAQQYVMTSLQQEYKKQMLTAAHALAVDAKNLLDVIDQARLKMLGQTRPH
The subject of assay [14] is Fibrinogen (Alexa647-labelled). Description: Alexa647-fibrinogen binding to printed small molecules – biochemical, small-molecule microarray, 635/667 nm fluorescence, artefact control for SMM control-protein annotation, profiling panel (AID 1131).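 Note: z-score merges 667 nm fluorescence with per-spot signal-to-noise over triplicate slides.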 The settings on record: fibrinogen-A647 binding fluorescence, higher = more signal.
The target in assay [15] is Follistatin (Homo sapiens) (UniProt P19883). Description: FST protein binding to printed compounds – biochemical, small-molecule microarray, 635/667 nm fluorescence, primary screen (AID 1132). The settings on record: 635 nm fluorescence, higher = more signal.
Chain of Follistatin (Homo sapiens) (P19883 whole entry, looked up): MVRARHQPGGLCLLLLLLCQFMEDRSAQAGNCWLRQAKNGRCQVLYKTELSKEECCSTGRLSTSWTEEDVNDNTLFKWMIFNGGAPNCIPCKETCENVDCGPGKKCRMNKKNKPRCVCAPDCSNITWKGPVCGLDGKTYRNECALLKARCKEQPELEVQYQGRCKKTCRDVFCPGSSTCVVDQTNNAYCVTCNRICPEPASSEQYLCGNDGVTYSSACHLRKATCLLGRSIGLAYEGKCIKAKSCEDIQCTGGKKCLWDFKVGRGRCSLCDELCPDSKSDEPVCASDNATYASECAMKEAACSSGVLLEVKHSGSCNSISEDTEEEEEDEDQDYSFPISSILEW
Assay [16] has as its target Fibroblast growth factor 2 (Homo sapiens) (UniProt P09038). In words: basic fibroblast growth factor binding to printed compounds – biochemical, small-molecule microarray, 635/667 nm fluorescence, primary screen (AID 1133). The settings on record: FGF2, fluorescence 635/667, higher = more signal.
Assay [17] can be described thus: JC-1 mitochondrial potential readout, lung cancer cells – cell-based, A549, JC-1 fluorescence, basal, 24 h, 100 nL, profiling panel (AID 1138).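 Note: A549 lung adenocarcinoma cells under basal conditions with no added stimulus; test concentration not given here.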 The settings on record: higher = more signal.
Assay [18] relates to Lefty1. Description: Lefty1 protein binding to printed compounds – biochemical, small-molecule microarray, 635/667 nm fluorescence, primary screen (AID 1139). As to conditions: fluorescence 635/667, higher = more signal.
Assay [19] deals with wheat germ agglutinin (Triticum aestivum), Alexa647-labelled. Description: Alexa647-WGA lectin binding to printed small molecules – biochemical, small-molecule microarray, 635/667 nm fluorescence, artefact control for SMM control-protein annotation, profiling panel (AID 1140).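 Note: score merges 667 nm feature emission with signal to noise over triplicate slides.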 The settings on record: WGA-A647 binding, 635 nm fluorescence, higher = more signal.
Assay [20] addresses Luciferin 4-monooxygenase (Photinus pyralis) (UniProt P08659). Description: inhibition of purified Photinus pyralis luciferase – biochemical, luminescence, purified enzyme, 2006 set, primary screen (AID 1141).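 Note: cell-free assay with purified firefly luciferase at 100 ng per well in PBS; test concentration not given here.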 The settings on record: purified firefly luciferase, SteadyGlo luminescence, 30 min; higher = more signal, called active from +8 up or from −8 down.

The structures appear in SMILES notation. Calls of active or inactive are those of the source.

Chain of Fibroblast growth factor 2 (Homo sapiens) (P09038 whole entry, looked up): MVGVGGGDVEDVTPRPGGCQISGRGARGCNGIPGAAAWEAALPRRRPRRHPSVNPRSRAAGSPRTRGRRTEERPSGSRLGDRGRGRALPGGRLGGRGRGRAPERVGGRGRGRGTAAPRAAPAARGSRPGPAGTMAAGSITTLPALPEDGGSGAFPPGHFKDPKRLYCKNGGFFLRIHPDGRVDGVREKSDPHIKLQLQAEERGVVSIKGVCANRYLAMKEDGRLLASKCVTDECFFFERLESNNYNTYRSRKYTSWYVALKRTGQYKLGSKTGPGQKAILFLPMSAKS
Chain of Luciferin 4-monooxygenase (Photinus pyralis) (P08659 whole entry, looked up): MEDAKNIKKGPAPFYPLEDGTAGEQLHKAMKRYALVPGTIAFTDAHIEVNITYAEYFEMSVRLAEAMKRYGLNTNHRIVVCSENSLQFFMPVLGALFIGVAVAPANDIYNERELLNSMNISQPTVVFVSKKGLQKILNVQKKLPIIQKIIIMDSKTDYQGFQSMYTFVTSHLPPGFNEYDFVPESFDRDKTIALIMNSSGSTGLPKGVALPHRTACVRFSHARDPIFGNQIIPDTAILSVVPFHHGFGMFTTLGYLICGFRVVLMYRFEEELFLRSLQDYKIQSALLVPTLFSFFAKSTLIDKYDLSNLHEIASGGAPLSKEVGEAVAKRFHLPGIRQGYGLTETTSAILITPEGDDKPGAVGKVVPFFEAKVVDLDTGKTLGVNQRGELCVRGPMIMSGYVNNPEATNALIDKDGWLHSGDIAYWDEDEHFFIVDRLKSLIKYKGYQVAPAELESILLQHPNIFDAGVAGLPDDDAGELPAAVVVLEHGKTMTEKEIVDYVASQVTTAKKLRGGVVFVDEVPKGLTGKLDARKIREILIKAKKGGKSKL

On to `CC1(C)[C@@H]2CC(C(O)C3C=CC4C(=O)N(Cc5ccccc5)C(=O)C4N3n3cnnc3)=C[C@H]1C2` (stereo not given in full), for which the composite z-score in [1] was 0.925; in assay [3] it was -0.0079; in assay [4], -0.0866; in assay [5] it was 0.651; in assay [6], 1.39; in [7] it was 0.641. Further, the composite z-score in [8] came out at 1.34; in assay [9], 0.371; in assay [10], 0.39; in [11], 0.356; in [12], 1.19; in assay [13] it was 0.218. Besides, the composite z-score in assay [14] is 0.744; in assay [15], 0.86; in assay [16], 0.321; in assay [18], 0.625; in assay [19] it was 0.901. Also, the composite Z-score in assay [2] was -0.132 (inactive). For the same molecule, the z-score in assay [17] was -0.287; in assay [20] it was 1.62 (inactive).
For the molecule `CC#CC(=O)Oc1ccccc1C=CC(=O)OCC`, the composite z-score in assay [1] was -0.138; in [3], 0.0035; in [4] it was -0.118; in [5], 0.358; in [6] it was -0.0224; in [7] it was -0.021. For the same molecule, the composite z-score is 0.82 in assay [8]; -0.0448 in assay [9]; 0.502 in [10]; 0.259 in [11]; 0.69 in assay [12]; -0.0142 in assay [13]. Besides, the composite z-score is -0.0002 in assay [14]; 0.036 in assay [15]; 0.524 in assay [16]; 0.51 in assay [18]; 0.0601 in [19]. Further, the composite Z-score in assay [2] was -0.263 (inactive). Besides, the z-score in assay [17] was -1.04; in assay [20], 1.51 (inactive).
For the molecule `COC(=O)c1c(CC[C@@H](CO)NC(=O)NCCn2cc(C3(O)CCCC3)nn2)oc(C(C)=O)c1C(=O)OC`, the composite z-score in assay [1] is 0.351; in [3] it was -0.209; in assay [4], -0.128; in assay [5], 0.745; in assay [6], 0.603; in [7], -0.108. Moreover, the composite z-score is 0.492 in assay [8]; -0.505 in assay [9]; -0.027 in assay [10]; 0.828 in assay [11]; 0.0881 in assay [12]; 0.182 in assay [13]. The composite z-score was 0.292 in assay [14]; -0.273 in assay [15]; 0.247 in assay [16]; 0.199 in [18]; 0.128 in [19]. Also, in [2], the composite Z-score was -0.79 (inactive). For the same molecule, the z-score in [17] was -0.415; in [20] it was 0.7 (inactive).
Regarding `CC(=O)NCCCC[C@@H]1NC(=O)[C@@H]2C[C@H](C(=O)NCCCCCNC(=O)CS)[C@H](c3cccc(OCCO)c3)N2C1=O`, the composite z-score in assay [1] was -0.0839; in assay [3], -0.205; in assay [4] it was -0.159; in assay [5], -0.0086; in [6] it was -0.0704; in assay [7], -0.0909. The composite z-score in [8] was 0.254; in assay [9], 1.05; in [10] it was 0.241; in assay [11], 2; in assay [12] it was -0.516; in [13], -0.612. Besides, the composite z-score in assay [14] is -1.07; in [15] it was 1.32; in assay [16], 0.94; in assay [18], 1.1; in [19], 0.0847. Further, in assay [2], the composite Z-score is 0.648 (inactive). The values for the z-score in assay [17] and in assay [20] were -0.763 and -0.125 (inactive), respectively.
Consider `O=C1OCCC/C=C\[C@H]2OC34C=CCN(Cc5ccccc5)C(=O)[C@H]3N(CCCO)C(=O)[C@@H]4C12` (stereo not given in full), for which the composite z-score in [1] is -0.937; in [3], -0.327; in [4], -0.104; in [5], 0.948; in [6], -0.861; in [7], 1.59. Also, the composite z-score is -0.374 in assay [8]; -1.79 in assay [9]; -1.53 in assay [10]; -0.14 in [11]; -0.496 in [12]; -0.66 in assay [13]. Besides, the composite z-score in assay [14] is -1.64; in assay [15], -1.29; in assay [16] it was -1.08; in assay [18] it was -1.28; in assay [19], -0.443. In [2], the composite Z-score was 0.581 (inactive). Further, the z-score was 1.26 in assay [17] and -1.26 (inactive) in [20].
